# Reference: ChEMBL document CHEMBL3988442, “University of Dundee, Small-Polar-MMV Screening Library” (2021)
# For some assays here: Entries with a potency or affinity are not part of this list.
# Key:
# Design in all cases: scale not given: direction of the effect not stated beside the values
# [1] = molecular target: Protein translocase subunit SecA (Escherichia coli (strain K12)) (UniProt P10408); assay: Assay to Identify E. coli SecA ATPase Inhibitors; format: functional; conditions: 30 µM
# [2] = molecular target: T1, Ubiquitin-activating enzyme e1, putative (Leishmania donovani (strain BPK282A1)) (UniProt E9BSI1); assay: Leishmania donovani Ubiquitin Activating Enzyme (LdE1); format: functional; conditions: 30 µM
# T1 sequence (whole entry): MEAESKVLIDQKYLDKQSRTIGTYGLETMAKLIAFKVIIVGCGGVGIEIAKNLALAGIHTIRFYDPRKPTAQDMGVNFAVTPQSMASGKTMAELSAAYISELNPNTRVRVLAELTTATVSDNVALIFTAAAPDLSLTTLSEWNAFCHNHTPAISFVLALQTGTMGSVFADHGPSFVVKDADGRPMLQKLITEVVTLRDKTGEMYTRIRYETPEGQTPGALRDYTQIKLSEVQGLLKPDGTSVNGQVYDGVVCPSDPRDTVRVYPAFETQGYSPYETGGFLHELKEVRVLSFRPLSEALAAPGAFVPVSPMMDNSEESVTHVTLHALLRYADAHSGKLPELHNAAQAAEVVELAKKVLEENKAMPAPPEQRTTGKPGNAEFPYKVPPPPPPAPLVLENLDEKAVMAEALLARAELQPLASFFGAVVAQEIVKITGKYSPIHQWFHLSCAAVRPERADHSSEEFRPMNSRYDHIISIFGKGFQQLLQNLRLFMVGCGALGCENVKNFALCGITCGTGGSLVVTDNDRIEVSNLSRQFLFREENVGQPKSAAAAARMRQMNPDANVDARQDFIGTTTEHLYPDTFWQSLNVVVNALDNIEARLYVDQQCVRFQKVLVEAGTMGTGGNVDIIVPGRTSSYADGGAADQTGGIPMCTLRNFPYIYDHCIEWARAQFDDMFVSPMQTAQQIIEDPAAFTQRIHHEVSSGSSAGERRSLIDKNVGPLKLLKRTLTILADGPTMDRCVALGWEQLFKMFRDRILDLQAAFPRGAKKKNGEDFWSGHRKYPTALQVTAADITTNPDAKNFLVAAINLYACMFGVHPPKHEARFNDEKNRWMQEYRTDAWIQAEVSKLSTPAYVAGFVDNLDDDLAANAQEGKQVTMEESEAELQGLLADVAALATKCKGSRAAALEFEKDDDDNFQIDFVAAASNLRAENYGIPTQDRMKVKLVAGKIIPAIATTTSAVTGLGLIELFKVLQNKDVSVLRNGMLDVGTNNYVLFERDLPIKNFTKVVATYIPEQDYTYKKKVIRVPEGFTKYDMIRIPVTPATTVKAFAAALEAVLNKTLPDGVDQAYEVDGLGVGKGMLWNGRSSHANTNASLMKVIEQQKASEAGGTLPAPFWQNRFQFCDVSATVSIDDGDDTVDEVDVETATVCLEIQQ
# [3] = molecular target: AMP-activated protein kinase, AMPK (Homo sapiens) (UniProt P54646+O43741+P54619+Q9UGJ0+Q9Y478+Q13131+Q9UGI9); assay: AMP-dependent Kinase enzyme assay. An in vitro enzyme assay that detects ADP turnover that is directly proportional to AMPK activity. This uses naive AMPK that is activated during the assay with MK-8722; format: functional; conditions: 30 µM
# [4] = molecular target: Sialic acid-binding Ig-like lectin 9 (Homo sapiens) (UniProt Q9Y336); assay: Hs-Siglec9 ALPHAscreen SOP 20170721; conditions: 10 µM
# Sequence of Sialic acid-binding Ig-like lectin 9 (Homo sapiens) (Q9Y336 whole entry): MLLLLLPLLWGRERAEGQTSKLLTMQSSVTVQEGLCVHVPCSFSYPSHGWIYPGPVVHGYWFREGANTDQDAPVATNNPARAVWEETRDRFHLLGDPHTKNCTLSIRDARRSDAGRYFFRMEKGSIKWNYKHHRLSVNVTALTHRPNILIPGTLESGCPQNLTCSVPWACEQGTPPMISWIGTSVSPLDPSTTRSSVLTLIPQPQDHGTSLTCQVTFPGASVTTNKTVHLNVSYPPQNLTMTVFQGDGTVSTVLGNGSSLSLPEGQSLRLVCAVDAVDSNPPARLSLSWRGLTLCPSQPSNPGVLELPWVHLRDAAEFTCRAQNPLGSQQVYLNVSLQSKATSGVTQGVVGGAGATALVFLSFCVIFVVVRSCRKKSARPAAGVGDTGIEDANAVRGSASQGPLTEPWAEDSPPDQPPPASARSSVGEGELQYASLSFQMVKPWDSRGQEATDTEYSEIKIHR
# Trypanosoma cruzi = assay: Trypanosoma cruzi phosphomannomutase and mannose-1-phosphate guanylyltransferase assay; format: functional; conditions: 10 µM
# [5] = molecular target: T2, Arginase-2, mitochondrial (Homo sapiens) (UniProt P78540); assay: in vitro enzyme assay to detect the production of urea directly proportional to the activity of Arginase II; format: functional; conditions: 33.3 µM; note: in the data most compounds retested in dose-response had high values
# T2 sequence (whole entry): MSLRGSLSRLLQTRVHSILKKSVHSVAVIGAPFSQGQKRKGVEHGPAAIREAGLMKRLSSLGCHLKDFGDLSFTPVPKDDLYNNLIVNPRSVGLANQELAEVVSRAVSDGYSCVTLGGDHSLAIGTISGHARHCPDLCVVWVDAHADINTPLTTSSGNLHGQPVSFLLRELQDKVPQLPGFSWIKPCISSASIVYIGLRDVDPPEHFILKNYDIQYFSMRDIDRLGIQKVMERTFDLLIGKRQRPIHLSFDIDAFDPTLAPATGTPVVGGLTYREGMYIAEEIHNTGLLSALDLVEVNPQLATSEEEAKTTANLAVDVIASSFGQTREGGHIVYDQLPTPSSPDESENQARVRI
# [6] = molecular target: T3, Proteasome subunit beta (Trypanosoma cruzi) (UniProt O96673); assay: Trypanosoma cruzi proteasome chymotrypsin-like activity (TcProtChymo) assay.; note: in the data most compounds retested in dose-response had high values; format: functional; conditions: 9.37 µM
# T3 sequence (whole entry): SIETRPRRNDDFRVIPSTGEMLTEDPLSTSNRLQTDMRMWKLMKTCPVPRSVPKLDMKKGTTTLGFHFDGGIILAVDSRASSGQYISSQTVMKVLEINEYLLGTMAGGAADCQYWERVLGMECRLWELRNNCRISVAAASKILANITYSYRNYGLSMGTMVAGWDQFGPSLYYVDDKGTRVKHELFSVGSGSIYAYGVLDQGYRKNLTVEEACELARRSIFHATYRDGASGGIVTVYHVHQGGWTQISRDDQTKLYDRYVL
# Homo sapiens = species: Homo sapiens; assay: To identify inhibition of the IFN signalling (Jak-Stat) pathway via expression of an eGFP reporter gene under the control of an IFN-stimulated response element (ISRE) containing MxA promoter.; format: functional; conditions: 30 µM
# [7] = molecular target: T4, Tyrosyl-tRNA synthetase, putative (Trypanosoma cruzi (strain CL Brener)) (UniProt Q4DSP6); assay: Trypanosoma cruzi tyrosyl tRNA synthetase (TcYRS) _High Tyrosine SOP; format: functional; conditions: 30 µM; note: in the data most compounds retested in dose-response had high values
# T4 sequence (whole entry): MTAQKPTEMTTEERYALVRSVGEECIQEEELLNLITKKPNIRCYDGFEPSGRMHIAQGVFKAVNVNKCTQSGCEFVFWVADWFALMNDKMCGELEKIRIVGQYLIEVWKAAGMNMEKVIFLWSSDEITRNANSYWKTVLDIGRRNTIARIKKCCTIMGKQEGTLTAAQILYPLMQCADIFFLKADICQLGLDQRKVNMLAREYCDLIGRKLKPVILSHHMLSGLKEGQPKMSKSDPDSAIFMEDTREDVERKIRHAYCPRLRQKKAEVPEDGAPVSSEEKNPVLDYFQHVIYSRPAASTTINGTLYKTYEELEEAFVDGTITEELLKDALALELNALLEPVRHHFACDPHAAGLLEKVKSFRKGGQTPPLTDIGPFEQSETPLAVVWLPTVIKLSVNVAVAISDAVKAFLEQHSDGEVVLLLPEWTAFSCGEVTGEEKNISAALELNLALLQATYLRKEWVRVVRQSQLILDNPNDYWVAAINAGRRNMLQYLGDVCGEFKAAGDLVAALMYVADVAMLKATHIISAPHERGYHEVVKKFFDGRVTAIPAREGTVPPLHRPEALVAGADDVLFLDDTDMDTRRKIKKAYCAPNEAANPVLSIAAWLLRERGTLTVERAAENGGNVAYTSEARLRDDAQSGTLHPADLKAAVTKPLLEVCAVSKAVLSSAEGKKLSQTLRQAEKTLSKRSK
# [8] = molecular target: T4, Tyrosyl-tRNA synthetase, putative (Trypanosoma cruzi (strain CL Brener)); assay: Trypanosoma cruzi tyrosyl tRNA synthetase (TcYRS) SOP; format: functional; conditions: 30 µM
# [9] = molecular target: Chromo domain-containing protein 1 (Saccharomyces cerevisiae (strain ATCC 204508 / S288c) (Baker's yeast)) (UniProt P32657); assay: ScCHD-1 Enzyme Inhibition Assay; format: functional; conditions: 30 µM; note: in the data most compounds retested in dose-response had high values
# Sequence of Chromo domain-containing protein 1 (Saccharomyces cerevisiae (strain ATCC 204508 / S288c) (Baker's yeast)) (P32657 whole entry, the tested form may be a part): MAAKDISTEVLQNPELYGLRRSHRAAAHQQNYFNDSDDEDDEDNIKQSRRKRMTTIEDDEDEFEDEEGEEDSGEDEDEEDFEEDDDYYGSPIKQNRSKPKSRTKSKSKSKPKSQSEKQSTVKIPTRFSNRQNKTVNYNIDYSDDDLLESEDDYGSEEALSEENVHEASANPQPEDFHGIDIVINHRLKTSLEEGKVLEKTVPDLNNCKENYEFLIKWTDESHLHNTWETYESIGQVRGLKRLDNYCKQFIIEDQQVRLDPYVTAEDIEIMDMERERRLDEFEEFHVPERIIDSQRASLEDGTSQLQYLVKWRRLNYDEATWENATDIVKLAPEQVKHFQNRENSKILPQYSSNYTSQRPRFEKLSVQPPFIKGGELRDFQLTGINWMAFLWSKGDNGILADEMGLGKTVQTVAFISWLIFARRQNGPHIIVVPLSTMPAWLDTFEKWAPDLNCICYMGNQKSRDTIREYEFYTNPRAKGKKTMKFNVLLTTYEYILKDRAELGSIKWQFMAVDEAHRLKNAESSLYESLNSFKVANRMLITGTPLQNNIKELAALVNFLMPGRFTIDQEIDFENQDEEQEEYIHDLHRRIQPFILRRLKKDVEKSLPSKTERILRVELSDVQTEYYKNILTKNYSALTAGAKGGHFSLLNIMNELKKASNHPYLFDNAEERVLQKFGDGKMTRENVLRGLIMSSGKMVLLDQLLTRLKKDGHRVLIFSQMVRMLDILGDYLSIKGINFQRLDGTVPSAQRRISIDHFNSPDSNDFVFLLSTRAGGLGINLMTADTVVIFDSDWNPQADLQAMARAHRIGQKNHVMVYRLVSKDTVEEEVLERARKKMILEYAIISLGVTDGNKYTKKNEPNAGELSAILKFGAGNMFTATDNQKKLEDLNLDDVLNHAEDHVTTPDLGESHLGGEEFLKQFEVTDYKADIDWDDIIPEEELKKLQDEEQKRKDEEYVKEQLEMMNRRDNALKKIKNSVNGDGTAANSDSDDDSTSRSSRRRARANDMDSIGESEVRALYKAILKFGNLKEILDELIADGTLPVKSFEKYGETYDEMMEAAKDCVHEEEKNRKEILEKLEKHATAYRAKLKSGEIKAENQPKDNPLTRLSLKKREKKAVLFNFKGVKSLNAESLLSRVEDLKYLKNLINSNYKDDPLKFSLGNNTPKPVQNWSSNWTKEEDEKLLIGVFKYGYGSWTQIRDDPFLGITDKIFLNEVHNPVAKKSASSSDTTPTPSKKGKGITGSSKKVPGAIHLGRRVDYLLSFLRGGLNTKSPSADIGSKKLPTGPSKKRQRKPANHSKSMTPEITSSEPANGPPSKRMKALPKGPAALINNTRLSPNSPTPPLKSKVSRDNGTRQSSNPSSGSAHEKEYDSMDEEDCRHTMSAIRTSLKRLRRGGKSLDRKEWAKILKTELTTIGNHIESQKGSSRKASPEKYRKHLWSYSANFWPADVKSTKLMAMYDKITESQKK
# Sequence of Protein translocase subunit SecA (Escherichia coli (strain K12)) (P10408 whole entry): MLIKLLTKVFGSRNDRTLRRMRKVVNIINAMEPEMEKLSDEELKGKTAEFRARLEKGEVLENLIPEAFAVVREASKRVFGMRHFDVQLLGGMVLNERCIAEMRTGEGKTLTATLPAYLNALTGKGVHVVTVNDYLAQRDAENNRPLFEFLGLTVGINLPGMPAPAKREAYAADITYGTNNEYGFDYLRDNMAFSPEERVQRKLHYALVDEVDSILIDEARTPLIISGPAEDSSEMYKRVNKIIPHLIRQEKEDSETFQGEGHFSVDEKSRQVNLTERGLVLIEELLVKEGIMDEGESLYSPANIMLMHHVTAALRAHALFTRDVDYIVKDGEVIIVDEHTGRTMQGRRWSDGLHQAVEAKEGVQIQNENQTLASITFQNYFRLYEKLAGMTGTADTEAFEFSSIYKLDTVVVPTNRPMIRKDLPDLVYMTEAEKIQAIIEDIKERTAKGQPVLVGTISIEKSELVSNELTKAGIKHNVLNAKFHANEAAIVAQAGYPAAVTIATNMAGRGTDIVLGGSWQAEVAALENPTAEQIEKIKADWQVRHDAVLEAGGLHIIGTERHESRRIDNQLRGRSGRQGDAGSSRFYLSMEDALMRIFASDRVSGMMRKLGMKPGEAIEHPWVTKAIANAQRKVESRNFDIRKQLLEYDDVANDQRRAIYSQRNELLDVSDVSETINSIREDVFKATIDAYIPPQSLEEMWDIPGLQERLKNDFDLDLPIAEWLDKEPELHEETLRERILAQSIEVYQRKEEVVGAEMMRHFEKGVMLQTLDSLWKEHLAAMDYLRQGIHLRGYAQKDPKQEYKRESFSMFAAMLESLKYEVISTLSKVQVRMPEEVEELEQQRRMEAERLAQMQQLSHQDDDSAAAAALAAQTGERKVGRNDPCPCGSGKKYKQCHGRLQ
Structure (SMILES),Percent Effect [1],Percent Effect [2],Percent Effect [3],Percent Effect [4],Percent Effect (Trypanosoma cruzi),Percent Effect [5],Percent Effect [6],Percent Effect (Homo sapiens),Percent Effect [7],Percent Effect [8],Percent Effect [9]
CCCC(NC(=O)c1ccc(OC)cc1F)c1nnn[nH]1 (configuration not stated),-2.26%,5.33%,-8.28%,11.5%,5.16%,17.2%,9.24%,-13.2%,4.92%,8.64%,-4.91%
Cc1nc(CCCNC(=O)C2CC(=O)N(C(C)(C)C)C2)sc1C (configuration not stated),-3.07%,5.48%,-0.283%,4.12%,-3.57%,-2%,7.79%,12.9%,5.21%,13.6%,-5.51%
CC(=O)N(C)c1nc(CN2CCCCC2Cn2cncn2)cs1 (configuration not stated),-8.24%,7.79%,-1%,0.729%,-5.99%,-1.42%,7.43%,27.8%,5.83%,7.32%,-6.12%
COCC1CCN(C(=O)c2cccc(S(=O)(=O)NCC3(C)COC3)c2)C1 (configuration not stated),-8.36%,5.41%,0.667%,24.4%,1.07%,3.23%,1.63%,9.82%,6.45%,13.6%,-4.61%
O=C(Cn1cc(C(=O)O)ccc1=O)Nc1ccc(F)cc1Cl,-1.48%,14.7%,2.96%,5.48%,1.18%,-12.2%,11.5%,-15%,6.35%,5.13%,-9.34%
Cc1cc(CN2CCN(c3ccc4nncn4n3)C(C)C2)no1 (configuration not stated),-6.67%,20.8%,-6.96%,14.4%,5.8%,4.63%,11.2%,19.6%,9.71%,21.9%,-10.9%
Cc1ccc(C(=O)N2CCC3(CC2)CC(c2ccccc2)C(=O)N3)cn1 (configuration not stated),0.117%,18.7%,-5.79%,-1.61%,1.93%,-48.9%,18.1%,4.12%,1.04%,27.5%,-17.9%
CC(C(=O)NCc1ccc(-n2cncn2)nc1)n1ccnc1 (configuration not stated),-3.77%,2.6%,0.227%,15%,2.25%,1.05%,-1.21%,-15.5%,2.86%,2.35%,-8.54%
O=C(c1ccsc1)N1CCCC(c2cc(C(F)(F)F)[nH]n2)C1 (configuration not stated),-8.76%,5.26%,10.2%,-0.389%,-4.39%,0.719%,-2.12%,24.2%,0.493%,3.7%,7.08%
NC(=O)C1CN(C(=O)Nc2ccccc2N2CCCCCC2)CCO1 (configuration not stated),-6.93%,-48.6%,-3.8%,9.74%,6.96%,-3.88%,4.31%,11.3%,1.98%,15.8%,-1.09%
COC(=O)c1ccc(N2CCN(C(=O)c3ccncc3)C(C)C2)cc1 (configuration not stated),-4.64%,20.2%,-9.5%,4.75%,4.63%,-2.66%,10.1%,20.8%,8.37%,24.1%,-9.65%
COc1ccc(CN2C[C@@H](OCc3csc(C)n3)[C@H]3COC[C@H]32)cc1,-4.6%,2.74%,-10.5%,0.865%,-2.78%,-0.399%,2.65%,-6.15%,2.08%,8.64%,-3.52%
Cc1nc(N2CCN(C(=O)c3ccsc3)CC2)c2cnn(C)c2n1,-3.6%,2.7%,-6.08%,16.1%,1.6%,-6.01%,5.04%,5.31%,4.43%,13.6%,-7.11%
COCc1nc(C(=O)N2CCCC2c2ccccc2C)cs1 (configuration not stated),-2.11%,3.8%,3.68%,5.3%,0.513%,-4.09%,13.2%,16.4%,9.38%,22.8%,-22.3%
Cc1ccc(N2CCCC(N(C)Cc3cc(C)no3)C2)nn1 (configuration not stated),-0.747%,5.33%,-6.3%,43.3%,5.55%,23.4%,19.9%,0.899%,6.01%,11.1%,-17.3%
CNc1cc2c(nn1)CCN(C(=O)c1cc(F)cc(F)c1)C2,-4.7%,10.4%,2.19%,3.45%,2.84%,-3.16%,6.06%,3.72%,6.67%,9.41%,-21.1%
CSC(C)C(=O)N1CCCN(Cc2cscn2)CC1 (configuration not stated),-3.08%,18.4%,1.3%,-6.37%,-1.13%,-3.45%,15.9%,9.75%,4.41%,9.76%,-13.2%
CN(CCOc1cccc(CNC(=O)C2CC2)c1)C1CCOCC1,-3.16%,0%,2.77%,-1.13%,4.44%,3.33%,-3.45%,-3.27%,-0.529%,2.44%,0.329%
CC(C)(C)C(=O)N1CCCC1c1nc(O)cc(-c2ccccn2)n1 (configuration not stated),-5.78%,25.7%,5.44%,16.5%,3.36%,-1.62%,11.9%,7.83%,5.38%,24.7%,-13.5%
COCCNC(=O)C1(c2ccccc2C)CCOCC1,-6.97%,2.7%,-2.99%,-1.02%,-5%,4.81%,0.18%,13.2%,0.493%,-6.17%,-1.03%
O=C(c1ccsc1)N1CCc2c(CNc3ncccn3)n[nH]c2C1,-4.87%,10.7%,4.32%,1.51%,6.95%,-44.6%,1.88%,9.05%,-1.04%,7.5%,-6.05%
CC(OCC(F)(F)F)C(=O)Nc1ccc(-n2cncn2)nc1 (configuration not stated),-3%,2.6%,24.5%,-9.5%,-1.27%,1.05%,8.49%,22.3%,5.71%,9.41%,-17.1%
